Gal4-VP16 FLuc: inhibits Gal4-VP16 luciferase reporter, ROR gamma counter-screen | Drosophila S2 Gal4-VP16 UAS-luciferase, luminescence, 20 h | Potency, µM (titrated, usually from 53.6 µM), without a hit: top-dose activity, negative = inhibition, usual class: inhibitors | actives 3.5% (n = 310,000);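 further: Gal4-VP16 expression switched on by copper sulfate through the metallothionein promoter; nearly all actives have a fitted effect of over 50% in size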
KinaseGlo FLuc: blocks Kinase-Glo luciferase, a counter-screen artifact; AID 1379; actives 0.28% (n = 200,000); Potency, µM (titrated, usually from 38.3 µM), for the others: at the highest dose activity change, negative = inhibition, hits mostly inhibitors; Kinase-Glo luciferase, ATP luminescence, 8 min; further: nearly all actives have a fitted effect of over 60% in size
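Kinase-Glo luciferase light output from ATP and luciferin was measured with 10 uM ATP, within the enzyme's linear range. Buffer: 50 mM imidazole pH 7.2, 50 mM KCl, 7 mM MgCl2, 0.01% Tween 20, 0.05% BSA; luminescence read after 8 min at ambient temperature.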
RORg inh: blocks mouse ROR gamma transcriptional activity. P51450. Potency, µM (doses to about 53.6 µM), for the others: top-dose activity change, negative = inhibition, usual class: inhibitors. actives 5.4% (n = 310,000). AID 2551. Drosophila S2 Gal4-RORgamma UAS-luciferase reporter, 20 h; further: nearly all actives have a fitted effect of over 60% in size
Target sequence (P51450 whole entry, looked up, the tested form may be a part): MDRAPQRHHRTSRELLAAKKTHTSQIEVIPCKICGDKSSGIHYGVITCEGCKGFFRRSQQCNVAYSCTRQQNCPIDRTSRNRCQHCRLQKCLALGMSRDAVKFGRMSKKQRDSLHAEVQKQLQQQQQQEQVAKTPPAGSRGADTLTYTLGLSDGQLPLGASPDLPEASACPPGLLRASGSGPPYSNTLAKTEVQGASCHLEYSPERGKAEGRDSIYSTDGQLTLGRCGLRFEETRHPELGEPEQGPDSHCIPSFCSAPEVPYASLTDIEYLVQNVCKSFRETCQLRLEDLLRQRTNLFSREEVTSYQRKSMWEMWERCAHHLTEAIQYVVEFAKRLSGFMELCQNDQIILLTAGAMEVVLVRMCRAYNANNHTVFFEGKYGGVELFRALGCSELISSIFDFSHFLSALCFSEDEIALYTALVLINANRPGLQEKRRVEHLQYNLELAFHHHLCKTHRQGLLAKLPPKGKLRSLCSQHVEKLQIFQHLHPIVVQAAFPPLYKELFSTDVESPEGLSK
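Schneider cells (Drosophila), stable Gal4 DBD–ROR gamma + UAS-luc; 1 hr cmpd preincubation; Cu2+ induction 700 uM final; 20 hr ambient; luminescence.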
* = called active by the depositor; ? = inconclusive; nt = not tested or not shown; [ ] = dose if it differs, or a comment. In the library only some 6.2% were active in any assay of this set; here they are far more common. The call rests on the fitted dose curve; in most records, active means well fitted curve in the direction sought with a large enough effect; inconclusive means small, poorly fitted or top-dose-only effect, or another doubt; inactive means no such curve, though single readings can be large; an effect the other way counts as inactive or inconclusive. On the % scale 0 is the no-effect control and ±100 the full control effect; potency means the concentration at half of the fitted maximal effect.

SMILES | Gal4-VP16 FLuc | KinaseGlo FLuc | RORg inh
Cc1ccc(NC(=O)c2cc(=O)[nH]c3ccccc23)cc1 | -5.4% | nt | -13.7%
Cc1sc2ncnc(N/N=C/c3ccc(O)cc3)c2c1C | 4.47µM* | 0.5% | 15.8µM*
Cc1ccccc1OCC(=O)NNC=O | -1.2% | -0.4% | -11.6%
CC/C=C\C/C=C\C/C=C\C/C=C\C/C=C\CCC(=O)O[C@H](COCCCCCCCCCCCCCCCC)COP(=O)([O-])OCC[N+](C)(C)C | 2.0% | -2.5% | 29.6%
O=C(Nc1nccs1)c1ccc(Br)o1 | -5.1% | -14.0% | -50.7%
COc1ccc(CNCCC(c2ccccc2)c2ccc(OC(C)C)cc2)cc1OC (stereo not given) | -6.9% | nt | -30.5%
O=C(Nc1nc2ccccc2s1)c1ccc(OCC2CCCO2)cc1 (stereo not given) | ? | nt | -111.1%
C=CCC1(CC=C)CCCN1C(=O)c1cc(COc2ccccc2SC)on1 | -20.1% | nt | 6.2%
S=C(NC1CCCCC1)NN(c1ccccc1)c1ccccc1 | 5.62µM* | 1.8% | 2.51µM*
O=C(/C=C(\O)c1ccccc1)c1ccccc1O | 4.47µM* | -5.0% | 4.47µM*
O=c1c2sc(-c3ccccc3)cc2nc2n1CCC2 | ? | ? | 2.51µM*
CCn1c(C)nc2cc(C(=O)NNC(=S)Nc3ccccc3Cl)ccc21 | 20µM* | 4.1% | 11.2µM*
O=C(NCc1ccccc1)[C@]1(C(F)(F)F)C[C@H](CCCO)CCCO1 | -6.5% | nt | 22.2%
CN(C)/C=N/C(=S)Nc1ccccc1 | 15.7%[10 µM] | -1.5% | 15.8µM*
CC(C)C(=O)Nc1cccc(NC(=S)NC(=O)c2cccs2)c1 | ? | nt | -40.0%
C#Cc1ccc([C@@H]2C=C(C(=O)N3CCN(Cc4ccccc4)CC3)O[C@H](OCCCCO)C2)cc1 | 2.4% | nt | ?
CN(C)C(=O)COC(=O)c1cccc(CN2C(=O)c3ccccc3C2=O)c1 | -1.8% | 0.2% | 28.5%
COc1ccc(CCCc2n[nH]c(=S)n2C)cc1C | -3.1%[10 µM] | 1.1% | 5.01µM*
CC(=O)O[C@]1(C)CC[C@]23CC1C(C)(C)C2CC[C@@H]3C (stereo not given in full) | -1.1% | -2.5% | -4.9%
Nc1ccc2oc(-c3ccc4nc[nH]c4c3)nc2c1 | ? | -15.9% | ?
Cc1noc2ncnc(Sc3ccccc3Cl)c12 | -4.1% | -1.2% | -0.2%
c1csc(-c2ccc(N3CCOCC3)nn2)c1 | 11.2µM* | nt | ?
COc1ccccc1-c1nc(-c2cccc(C)c2)no1 | 22.4µM* | ? | ?
CCOC(=O)C1CCN(C(=O)CCNC(=O)Cn2cnc3ccccc3c2=O)CC1 | -2.7% | nt | -32.0%
CC1CCC(C(C)C)[C@H](OC(=O)c2ccccc2)C1 (stereo not given in full) | -16.6% | -0.1% | -18.8%
SMILES | Gal4-VP16 FLuc | KinaseGlo FLuc | RORg inh
Clc1ccccc1-c1ncnc2ccc(Br)cc12 | -6.0% | -0.7% | ?
Cc1cc(C)c(S(=O)(=O)N2CCOC2CNC(=O)C(=O)NCCCn2ccnc2)c(C)c1 (stereo not given) | -6.0% | nt | -0.8%
COc1ccc(/C=C/c2ccc3c(Br)ccc(O)c3n2)cc1 | 3.55µM* | nt | 3.16µM*
Cc1ccc(-c2ccc(/C=N/NC(=O)c3ccccc3O)o2)cc1 | 0.159µM* | nt | 0.708µM*
CNCCCCc1cnc(C)c2[nH]c3ccccc3c12 | -4.2% | 0.5% | -30.3%
CCn1c(Nc2ccccc2Cl)nc2ccccc21 | -1.5% | -4.5% | -20.4%
CN(C(=O)C1CCC(=O)N(CCc2ccc(Cl)cc2)C1)C1CCOCC1 (stereo not given) | -5.3% | nt | 5.1%
Cc1cccc(OCCC(=O)Nc2nnc(C)s2)c1 | -19.1% | -0.5% | 14.6%
BrC(=C\c1ccccc1)/C=N/Nc1nc(N2CCOCC2)nc(N2CCOCC2)n1 | ? | -2.7% | -23.7%
COc1cc2nc(SCC(=O)c3ccc(Br)cc3)n3nc(C)nc3c2cc1OC | ? | -2.1% | 12.6µM*
Cc1cccc(NC(=O)CC(=O)Nc2cccc(C)c2)c1 | -6.6% | nt | 17.6%
CC(=O)N1CCCc2cc(S(=O)(=O)N3CCCC3)ccc21 | 23.8% | nt | -9.2%
COc1cccc(C2CCCN2Cc2nc(CCC(C)C)no2)c1 (stereo not given) | -15.9% | 0.2% | -26.5%
Cc1n[nH]c(=O)[nH]c1=O | 3.6%[17 µM] | 1.6%[17.1 µM] | 3.5%[16.9 µM]
COc1ccc(-c2noc(=O)n2CC(=O)N2CCC(Cc3ccccc3)CC2)cc1 | ? | -1.1% | ?
Cc1ccc(NC2Nc3cc(C)nn3S2)c(C)c1 (stereo not given) | ? | 4.9% | 3.55µM*
CC(=O)c1c(COC(=O)c2cccc(C)c2)nc2ccccc2[n+]1[O-] | -29.3% | nt | 14.8%
COC(=O)c1ccc(NC(=O)C(=O)NCC2CCCO2)cc1 (stereo not given) | -2.7% | 1.4% | 3.6%
CCOc1ccc(N(CC(=O)N/N=C/c2ccccn2)S(=O)(=O)c2ccc(Cl)cc2)cc1 | ? | nt | 10µM*
O=C(NNc1ncnc2c1cnn2-c1ccc(F)cc1)c1ccco1 | 10µM* | nt | 8.91µM*
Cc1ccc(Cl)cc1N1CCN(C(=O)C2CCN(c3nnc(-n4cccc4)s3)CC2)CC1 | 11.2µM* | 5.9% | 37.8%
O=[N+]([O-])c1ccccc1-c1ccc(/C=N/n2cnnc2)o1 | -3.3% | 5.0% | 16.5%
C=CCNC(=S)NN=C1CCCCCCC1 | 4.47µM* | 0.3% | 0.355µM*
FC(F)c1nc2ccccc2[nH]1 | 9.1% | -5.9% | 21.1%
O=C(NCc1ccccc1)C(=O)NCC(c1ccco1)N1CCOCC1 (stereo not given) | -6.9% | 1.4% | -14.9%
SMILES | Gal4-VP16 FLuc | KinaseGlo FLuc | RORg inh
CC(=O)O[C@H]1Cc2ccccc2N(C(N)=O)c2ccccc21 | -7.5% | nt | 1.2%
N#C/C(=N\Nc1cccc2ccccc12)c1nnc2n1CCCCC2 | 3.16µM* | -3.0% | ?
O=C(NC(=S)Nc1ccccc1N1CCOCC1)c1sc2ccccc2c1Cl | 1.6% | -2.1% | ?
Cc1cc(Cl)ccc1NC(=S)NCc1ccccc1Cl | 3.98µM* | 2.7% | 5.01µM*
CCOc1ccccc1NC(=O)C1CCN(S(=O)(=O)c2cccc3cccnc23)CC1 | -1.4% | 4.6% | -18.8%
N#Cc1ccccc1-c1ccc2ncnc(NC3CC3)c2c1 | -12.7% | nt | ?
S=C(NCc1ccco1)Nc1ccc(Cl)cc1Cl | ? | -5.4% | 11.2µM*
O=C(CN1CCOCC1)Nc1ccc(N2CCN(c3ccccc3)CC2)c(F)c1 | 7.3% | 0.5% | -5.0%
O=S(=O)(NCCNC/C=C/c1ccc(Br)cc1)c1cccc2cnccc12 | nt | -5.5% | nt
COc1ccc(OC)c(-n2c(=S)[nH]c3cc(C(=O)N4CCN(c5ccccc5)CC4)ccc3c2=O)c1 | -8.9% | 2.9% | 11.2µM*
O=C(CCN1C(=O)/C(=C\c2ccccc2)SC1=S)N1CCOCC1 | 9.4% | nt | -23.2%
O=C(CCCN1C(=O)/C(=C/c2cccc(Br)c2)SC1=S)N1CCOCC1 | -1.2% | nt | -32.9%
Cc1nnc(NC(=O)CSC2CCCCC2)s1 | -19.8% | -2.3% | 22.4µM*
O=C(NN1C(=O)c2ccc3c4c(ccc(c24)C1=O)CC3)c1ccc(Br)cc1 | -0.3% | -1.1% | 1.0%
